Bioassay records deposited in PubChem BioAssay by several laboratories.
zVAD death inh = L929 zVAD cell death inhibition; L929 zVAD necroptosis rescue, ATP luminescence, 24 h; with zVAD 60 µM; viability rescue, % at 10 µM; 220,000 compounds, 0.38% hits; AID 1377;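 active = activation, scaled between plate controls, above about 75%, limit read from the data; inactive = activation under that limit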;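 also: 0% = zVAD with DMSO and 100% = DMSO alone without zVAD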
HSV augment = increases HSV replication in cells | maximum fold increase | 220,000 compounds, 0.005% hits | HSV replication augmentation in cells, fold increase; in the data active = maximum fold increase above about 1.5; inconclusive = no clear call, values can overlap the other calls; tested in PC3 cells
TNF necrop inh = inhibitors of TNF-alpha induced necroptosis in Jurkat FADD-/- cells; Jurkat FADD-/- TNF necroptosis rescue, ATP luminescence, 24 h; 0 = TNF only, 100 = no-TNF cells; activation (protection from cell death), % at 10 µM; 220,000 compounds, 0.068% hits;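 active = activation, meaning protection from cell death, of at least 50% relative to plate controls; inactive = activation below 50%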;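 also: necroptosis triggered by 40 ng/mL TNF-alpha added together with compound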
m-calpain inh = blocks pig calpain II enzyme activity; 220,000 compounds, 0.37% hits; AID 1236; purified calpain II, fluorogenic peptide substrate, 30 min; inhibition, % at 16 µM;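 active = inhibition above about 50%, limit read from the data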
zVAD death conf = confirmed blocker of zVAD induced death in L929 cells | shares compounds with zVAD death inh | L929 zVAD-induced necroptosis rescue, ATP luminescence, 24 h | activation (protection from necroptosis), % at 10 µM | 760 compounds, 16% hits;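 active = mean protection from necroptosis of at least 50% over duplicate tests; inactive = mean protection below 50%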;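 also: 0% = cells with zVAD alone and 100% = vehicle cells without zVAD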
Active calls of the source: *; i = inactive; u = inconclusive; x = no result given; ! = not confirmed by another sample. Compounds with a hit are over-represented: about 0.77% of the library has one in this group of screens.

SMILES	zVAD death inh	HSV augment	TNF necrop inh	m-calpain inh	zVAD death conf
O=C(O)c1ccc(/C=N/Nc2nc3ccccc3[nH]2)cc1	-0.1	i	-2.2	29.8	x
COc1ccccc1-n1cnc2cc(NCc3ccccn3)ccc21	0.6	i	-4.4	-14.6	x
Cc1cc(C)cc(C(=O)NCC(=O)OCc2c(C)noc2C)c1	0.6	i	2.5	0.2	x
Cc1cc2c(cc1C)C(c1ccsc1)CC(=O)N2 (stereo unspecified)	0.0	i	-2.0	33.0	x
Cc1ccc(NC(=O)C(=Cc2ccc(C(=O)O)cc2)C(=O)Nc2ccc(C)cc2C)c(C)c1	84.9*	i	-0.5	-6.7	40.3
COc1ccc(/C=C(/C(=O)c2cccs2)N2C=CC=CC2=C(C#N)C#N)cc1	56.5	u	-10.6	-94.6	x
Cc1c(NC(=S)N2CCN(c3ccc(F)cc3)CC2)c(=O)n(-c2ccccc2)n1C	1.4	i	-0.4	-9.8	x
CCC(=O)Nc1nc2cc(OC)ccc2s1	88.3*	i	-2.5	5.1	29.1
COc1ccc2sc(NC(=O)CC(C)C)nc2c1	77.0*	i	4.3	-2.8	7.2
Cc1ccc(-n2cnc3cc(NCc4cccs4)ccc32)cc1	1.2	i	-1.2	-50.5	x
CCOC(CNC(=O)c1ccc2c(c1)ncn2-c1ccc(F)c(F)c1)OCC	77.9*	i	1.2	-19.3	3.2
N#Cc1c(N)nc2c(c1-c1ccccc1)CCC2	78.8*	i	-5.1	-351.6	7.5
COc1ccc2nc(NC(=O)C3CCN(S(=O)(=O)c4cccnc4)CC3)sc2c1	88.0*	i	0.0	-6.5	4.9
O=[N+]([O-])c1ccc2c(c1)ncn2-c1ccccc1	83.1*	i	0.3	19.9	19.7
NC(=O)C(C(=O)/C=C/c1ccc(Cl)cc1)=C1SCCS1	81.8*	i	13.3	-21.7	1.1
Cc1cccc(NC(=O)CN2C(=O)S/C(=C\c3ccc(O)c([N+](=O)[O-])c3)C2=O)c1	65.3	i	4.3	-6.2	x
Cc1cccc(NC(=O)Nc2ccc(S(N)(=O)=O)cc2)c1	1.8	i	5.0	-10.9	x
COc1cc2oc(-c3ccc(O)cc3)cc(=O)c2c(OC)c1O	6.5	i	-2.3	14.7	x
COc1ccc(C(=O)Nc2ccc(-c3nnn(CC(=O)NCc4ccco4)n3)cc2)cc1	77.0*	i	-4.2	-4.0	36.4
O=C(CCNC(=O)c1ccccc1Cl)Nc1nnc(C2CC2)s1	2.2	x	1.6	-1.4	x
S=c1[nH]nc(CSCCOc2ccc(Cl)cc2Cl)o1	0.6	i	-0.7	24.8	x
N#C/C(=C\c1ccccc1[N+](=O)[O-])C(=O)NC1CCCCC1	1.3	x	-5.2	9.7	x
Cc1cc(C)cc(N2C(=O)CCN(Cc3ccccc3)C2=O)c1	0.6	i	2.1	-8.6	x
N=c1nc(N)nc2n1NC(c1ccc(F)cc1)=CS2	81.2*	i	20.5	-1.9	39.8
COc1ccc(-c2csc(Nc3ccc(C)cn3)n2)cc1OC	3.8	i	1.5	-22.9	x
SMILES	zVAD death inh	HSV augment	TNF necrop inh	m-calpain inh	zVAD death conf
CC(C)c1ccc(C(=O)NC(=S)Nc2ccc3[nH]c(=O)[nH]c3c2)cc1	80.7*	i	-6.3	-10.5	27.9
CCN(CC)CCCN(C(=O)Cn1nnc(-c2ccc(OC)c(OC)c2)n1)C(C(=O)NC(C)(C)C)c1ccc(F)cc1 (stereo unspecified)	-0.7	i	0.7	-25.5	x
NS(=O)(=O)c1cccc(NC(=O)Nc2ccc(Cl)cc2)c1	75.1*	i	1.2	-21.6	3.4
CC(C)c1ccc(NC(=O)N2CCc3ccccc3C2)cc1	75.8*	i	3.9	35.3	1.5
COc1ccc(-c2ccc([C@H]3[C@@H]4C=CCC[C@@]4(C)C(=O)N3Cc3ccccc3)c(F)c2)cc1	1.7	i	2.4	41.1	x
CCC(=O)Nc1ccc2c(c1)ncn2-c1ccc(OC)cc1	80.5*	i	2.9	7.5	46.8
Cc1cc(F)c(F)c(C(=O)N2CCC(C)CC2)c1Cl	0.8	i	-0.2	-26.4	x
CN(C)c1cc(Cl)c2nonc2c1N	1.3	i	-2.4	6.4	x
O=C1/C(=C\c2ccc(O)c(O)c2)N=C2CCCCCN12	4.8	i	-6.7	30.2	x
O=C(/C=C/c1cccc(F)c1)Nc1nccs1	87.8*	i	30.8	-3.2	76.4*
COc1ccc(NC(=O)Nc2ccc(Br)cn2)cc1	79.3*	i	8.6	-2.6	9.8
CN(C)c1ccc2c(c1)Sc1cc(N(C)C)ccc1N2C(=O)c1ccccc1	-0.2	i	0.5	-29.6	x
O=C(Oc1ccccc1C(=O)Nc1ccccc1)c1ccccc1Br	0.2	x	-17.1	-31.8	x
O=C(Nc1cccc(Cl)c1)Nc1nccs1	81.6*!	i	11.3	-10.9	10.6
C=C(C)COc1ccc(-c2nc(N)ncc2-c2ccc(OC)cc2)c(O)c1	3.0	i	-1.5	17.1	x
CC(C)CC(NC(=O)C(COC(C)(C)C)NC(=O)C(Cc1ccc(O)cc1)NC(=O)C(CO)NC(=O)C(Cc1c[nH]c2ccccc12)NC(=O)C(Cc1cnc[nH]1)NC(=O)C1CCC(=O)N1)C(=O)N[C@@H](CCCN=C(N)N)C(=O)N1CCCC1C(=O)NNC(N)=O (stereo partly specified)	x	i	x	x	x
Cc1ccc2nc(NC(=O)C3CCN(S(=O)(=O)c4cccnc4)CC3)sc2c1	79.9*	i	-1.9	-26.6	4.7
O=C(Nc1ccc(Cl)cc1)N1N=CCC1c1ccccc1 (stereo unspecified)	79.3*	i	92.1*	-8.2	25.1
COc1ccc(-c2cnc(N)nc2-c2ccc(OC)cc2O)cc1	92.5*	i	0.8	-31.7	7.8
CN(C)S(=O)(=O)Oc1ccc(C(=O)Nc2cccc(C(F)(F)F)c2)cc1	79.2*	i	-3.8	22.3	3.3
CC(C)OCCCNC(=O)NC(=O)c1ccc(Cl)cc1	2.2	i	1.6	25.2	x
COc1cc(/C=C/C(=O)c2ccc(NS(=O)(=O)c3ccc(C)cc3)cc2)cc(OC)c1O	102.8*	x	0.7	0.6	6.4
Cc1ccc(C(=O)N2CCN(c3ccc(NC(=O)COc4ccccc4C)cc3)CC2)cc1	1.7	i	-4.5	14.5	x
CCC(=O)Nc1nc2ccc3nc(C)sc3c2s1	84.0*	i	-0.3	-10.4	31.4
O=C(COc1ccc(/C=N/NC(=O)C(=O)N2CCCCCC2)cc1)Nc1ccccc1Cl	78.2*	x	0.3	16.9	44.9
CCN1CCN(Cc2ccc(NC(=O)c3ccc(C)c(NC(=O)c4ccnnc4)c3)cc2C(F)(F)F)CC1	75.9*	i	4.9	-13.5	55.9*
O=C(N/N=C/c1ccc(OCC(=O)N2CCCCC2)cc1)c1ccccc1	0.0	i	-2.4	10.5	x
CNc1ncc(C(=O)c2ccc(F)cc2)s1	84.7*	i	6.9	24.6	3.9
O=C(O)c1ccc(Nc2nc(-c3cc4ccccc4oc3=O)cs2)cc1O	2.6	i	1.8	25.9	x
